# Assay results from PubChem BioAssay (NCI).
# Compounds without any hit were thinned out: in the full panel of roughly 83,000, 20% have a hit.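 For each line, cells grew in 96-well plates with the test compound present at a single concentration for 48 hours.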 Calls of active or inactive are those of the source. Rule for the calls: active = growth percent below 10; inactive = the rest.
# Test system: MDA-MB-468 breast
# Assay: NCI-60 one-dose screen, 48 h (100 = growth as untreated, 0 = no growth, -100 = all killed)
# Conditions: 10 µM unless noted
row,SMILES,growth
1,CCOC(=O)C1(c2ccccc2)CCN(CC(=O)c2ccc(NC(C)=O)cc2)CC1,110% (inactive)
2,O=C(CCl)Nc1ccc(Cl)cc1,18.6% (inactive)
3,O=C1CCC(=O)N1SC(Cl)(Cl)Cl,116% (inactive)
4,N#CCCc1ccccc1,101% (inactive)
5,CCn1c2ccccc2c2cc(C(=O)c3ccc(C)c4ccccc34)ccc21,25.4% (inactive)
6,O=C1C=CC(=O)C2C1C1(Cl)C(Cl)=C(Cl)C2(Cl)C1(Cl)Cl (centres undefined),5.2% (active)
7,N#Cc1ncc(/N=C/c2ccc(N(CCCl)CCCl)cc2)s1,-2.43% (active)
8,CC1(C)CC(=O)CC(C)(C)N1N=O,124% (inactive)
9,CC1=C[C@H]2O[C@@H]3C[C@H]4OC(=O)/C=C\C=C\[C@H]([C@@H](C)O)OCC/C(C)=C/C(=O)OC[C@@]2(CC1)[C@]4(C)[C@]31CO1,-63.8% (active)
10,Cn1cnnc1[S-].[Au+].c1ccc([PH+](c2ccccc2)c2ccccc2)cc1,-49.1% (active)
11,O=C(CC1(O)C(=O)Nc2ccc(Cl)cc21)c1ccc(C(=O)NCC2CCC3(CC2)OOC2(CCCCC2)OO3)cc1 (centres undefined),18% (inactive)
12,CCC(C)/C=C(C)/C=C/C(=O)c1c(O)c(-c2ccc(O)cc2)c[nH]c1=O (centres undefined),30.3% (inactive)
13,COC(=O)[C@@H](C)C[C@H](Cc1ccccc1)NC(=O)c1nc([C@@H](C[C@H](C(C)C)N(C)C(=O)[C@@H](NC(=O)[C@H]2CCCN2C)C(C)C)OC(C)=O)sc1C,1.81% (active)
14,CC[C@H](C)[C@H](NC(=O)[C@H]1CCCCN1C)C(=O)N(C)[C@H](C[C@@H](OC(C)=O)c1nc(C(=O)N[C@@H](Cc2ccccc2)C[C@H](C)C(=O)O)cs1)C(C)C,-6.41% (active)
15,Cc1ccc(S(=O)(=O)F)cc1C(=O)O,92.5% (inactive)
16,CCCCCCCOC(C(=O)OCCN(CC)CC)(c1ccccc1)c1ccccc1,79.7% (inactive)
17,O=C1C(Cl)=C(N2CCOCC2)C(=O)c2ccccc21,-81% (active)
18,COc1ccc2c(c1)NC1=C(C(=O)OC1)C2c1cc(OC)c(OC)c(OC)c1 (centres undefined),-16.3% (active)
19,COc1cc(/C=C\c2cc(OC)c(OC)c(OC)c2)cc(N/C=C\C(=O)c2ccc(OC(F)(F)F)cc2)c1OC,27.2% (inactive)
20,CCn1cnc2c(Nc3cccc(Cl)c3)nc(N[C@@H]3CCCC[C@@H]3N)nc21,-22% (active)

row,SMILES,growth
1,COc1ccc(/C=C\c2cc(OC)c(OC)c(OC)c2)cc1NC(=O)/C=C/c1ccc(OC)c(OC)c1,1.52% (active)
2,CC[C@@H](C)/C=C(C)/C=C/C(=O)c1c(O)c(-c2ccc(O)cc2)cn(O)c1=O,-25% (active)
3,COC(=O)[C@@H](C)C[C@H](Cc1ccccc1)NC(=O)c1csc([C@@H](C[C@H](C(C)C)N(C)C(=O)[C@@H](NC(=O)[C@H]2CCCCN2C)C2CCCCC2)OC(C)=O)n1,-8.49% (active)
4,c1ccc(CCN2CCCCC2)nc1,107% (inactive)
5,Oc1cc(Cl)ccc1Oc1ccc(Cl)cc1Cl,7% (active)
6,O=S1(=O)OCCO1,98.2% (inactive)
7,CN(CCF)/N=N/c1nc[nH]c1C(N)=O,26.7% (inactive)
8,O=C1CN=C(c2ccc(Cl)cc2)c2sccc2N1,104% (inactive)
9,c1ccc(COc2ccc3[nH]cc(CCN(Cc4ccccc4)Cc4ccccc4)c3c2)cc1,87.9% (inactive)
10,CC[C@H](C)[C@H](NC(=O)[C@H]1CCCCN1C)C(=O)N(C)[C@H](C[C@@H](OC(C)=O)c1cccc(C(=O)N[C@@H](Cc2ccccc2)C[C@H](C)C(=O)O)n1)C(C)C,31.2% (inactive)
11,Nc1ccc(-c2nc3cc(F)ccc3[se]2)cc1F,-21% (active)
12,C[C@]12CCC(=O)C[C@@H]1CC[C@@H]1[C@@H]2CC[C@]2(C)[C@@H](OC(=O)N(CCCl)N=O)CC[C@@H]12,-45.8% (active)
13,ClCCN(CCCl)c1ccc(/C=C\c2ccnc3ccccc23)cc1,46.1% (inactive)
14,ClCCN(CCCl)c1ccc(C=NCCc2c[nH]c3ccccc23)cc1,-16.7% (active)
15,COc1ccc(NC([Se])=NC23CC4CC(CC(C4)C2)C3)cc1,-15.6% (active)
16,C[C@]12C[C@H](c3ccoc3)OC(=O)[C@H]1CC[C@@]1(C)[C@@H]2[C@H]2C=C[C@]1(O)C(=O)O2,105% (inactive)
17,CCC1(CCSC#N)C(=O)NC(=O)NC1=O,107% (inactive)
18,CCOP(=O)(Cc1ccc(C#N)cc1)OCC,108% (inactive)
19,CN(CCCl)c1ccc(/C=C/C2=[N+](C)c3ccccc3C2(C)C)cc1,-1.54% (active)
